Inconclusive results are not listed. Active and inactive are the calls of the source. Unless noted, calls come from the whole dose curve.
What was measured:
[1] = Nuclear factor erythroid 2-related factor 2/antioxidant responsive element (Nrf2/ARE) small molecule agonists: qHTS cell viability counter screen in human keratinocytes (AID 1919968; active = well fitted curve in the direction sought with a large enough effect in the repeat runs; an effect the other way counts as inactive or inconclusive; note: nearly all actives have a fitted effect of over 55% in size)
Outline: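 KeratinoSens cells (HaCaT keratinocytes stably carrying an ARE-luciferase reporter) were seeded at 1,500 cells/well and rested 5 h at 37 C/5% CO2. They were then exposed to compounds in DMSO for 23 h. Viability was read by CellTiter-Fluor fluorescence after 1 h.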

[2] = Nuclear factor erythroid 2-related factor 2/antioxidant responsive element (Nrf2/ARE) small molecule agonists: luciferase reporter gene qHTS assay in human keratinocytes (AID 1919969); note: nearly all actives have a fitted effect of over 35% in size
[3] = molecular target: Gonadotropin-releasing hormone receptor (Homo sapiens) (UniProt P30968); test: Human gonadotropin-releasing hormone receptor (GnRHR) small molecule agonists, calcium flux assay in GnRHR-HEK293 cells (AID 1920063); note: nearly all actives have a fitted effect of over 35% in size
Gonadotropin-releasing hormone receptor (Homo sapiens), sequence (P30968 whole entry, looked up): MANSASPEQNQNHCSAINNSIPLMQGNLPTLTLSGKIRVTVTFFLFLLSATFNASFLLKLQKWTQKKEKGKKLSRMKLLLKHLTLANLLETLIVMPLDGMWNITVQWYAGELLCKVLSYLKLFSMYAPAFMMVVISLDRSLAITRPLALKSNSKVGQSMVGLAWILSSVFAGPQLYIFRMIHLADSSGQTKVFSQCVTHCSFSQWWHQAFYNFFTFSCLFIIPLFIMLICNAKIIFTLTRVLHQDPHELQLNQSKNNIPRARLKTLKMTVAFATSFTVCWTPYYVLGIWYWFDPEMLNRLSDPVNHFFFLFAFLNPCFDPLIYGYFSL
Outline: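 HEK293 cells stably expressing human GnRHR were plated 18 h at 37 °C, loaded with calcium dye 1 h at 37 °C, then given compound in agonist mode; fluorescence (Ex/Em 480/540) read kinetically for 3 min at 1 s intervals.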

[4] = molecular target: KiSS-1 receptor (Homo sapiens) (UniProt Q969F8); test: Human kisspeptin (KISS1R) small molecule agonists, calcium flux assay in KISS1R-HEK293 cells (AID 1920064; active = well fitted curve in the direction sought with a large enough effect in the repeat runs; an effect the other way counts as inactive or inconclusive)
KiSS-1 receptor (Homo sapiens), sequence (Q969F8 whole entry, looked up): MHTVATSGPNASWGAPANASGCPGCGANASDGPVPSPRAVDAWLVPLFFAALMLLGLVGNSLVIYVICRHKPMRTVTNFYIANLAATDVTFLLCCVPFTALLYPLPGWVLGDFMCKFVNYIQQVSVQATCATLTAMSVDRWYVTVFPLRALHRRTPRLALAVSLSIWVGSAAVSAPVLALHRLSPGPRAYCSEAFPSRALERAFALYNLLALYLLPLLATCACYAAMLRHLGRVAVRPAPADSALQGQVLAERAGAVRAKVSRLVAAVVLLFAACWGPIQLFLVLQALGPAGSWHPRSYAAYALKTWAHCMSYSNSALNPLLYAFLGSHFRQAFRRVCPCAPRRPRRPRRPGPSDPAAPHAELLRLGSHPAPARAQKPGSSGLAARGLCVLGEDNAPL
Outline: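 HEK293 cells stably expressing human KISS1R were plated 18 h at 37 °C, loaded with calcium dye for 1 h at 37 °C, then given compound by pin tool. Fluorescence (Ex/Em 480/540) was read kinetically for 3 min.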

[5] = G protein-coupled receptor (GPCR) small molecule agonists, calcium flux assay: HEK293 wild type cell line counter screen (AID 1920065)
Outline: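 Cells were plated and cultured 18 h at 37 C/5% CO2, then loaded with calcium dye for 1 h at 37 C. Compounds in DMSO were pin-transferred in agonist mode, and fluorescence (Ex/Em 480/540) was read kinetically for 3 min at 1 s intervals.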

[6] = p53 small molecule agonists, cell-based qHTS assay with human liver microsomes (AID 1963577)
Outline: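 Fluorescence of the beta-lactamase reporter in p53RE-bla cells, detected with LiveBLAzer substrate (2 h, room temperature, dark), served as the read-out after 16 h compound exposure at 37 C with human liver microsomes and NADPH, each 0.5 mg/mL final.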

[7] = p53 small molecule agonists, cell-based qHTS assay with rat liver microsomes (AID 1963578)
Outline: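 Cells carrying a p53 response element–beta-lactamase reporter were plated and rested 5 h, then dosed with compound in DMSO plus rat liver microsomes and NADPH, each at 0.5 mg/mL final. After 16 h at 37 C, LiveBLAzer substrate was added for 2 h.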

[8] = p53 small molecule agonists, cell-based qHTS assay with human liver microsomes: qHTS cell viability counter screen (AID 1963579); note: nearly all actives have a fitted effect of over 45% in size
Outline: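 Cytotoxicity counter screen: p53RE-bla, 4,000 cells/well; 5 h settle, 37 C/5% CO2; cpd + HLM 0.5 mg/mL + NADPH 0.5 mg/mL (final); 16 h, 37 C; CellTiter-Glo, 30 min RT, luminescence.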

[9] = p53 small molecule agonists, cell-based qHTS assay with rat liver microsomes: qHTS cell viability counter screen (AID 1963580); note: nearly all actives have a fitted effect of over 45% in size
Outline: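 p53RE-bla HCT-116 cells (4,000/well) rested 5 h at 37 C, then given Tox21 compounds in DMSO with rat liver microsomes (0.5 mg/mL final) plus NADPH (0.5 mg/mL final) for 16 h at 37 C. Viability read by CellTiter-Glo luminescence after 30 min at room temperature.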

[10] = p53 small molecule agonists, cell-based qHTS assay (AID 1963582; active = well fitted activation curve with a large enough effect in the signal ratio in the repeat runs, not every such curve was filed as active; the % refers to the signal ratio)
Outline: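 p53RE-bla beta-lactamase reporter cells rested 5 h at 37 C/5% CO2, then received compounds in DMSO by pin transfer and were incubated 16 h at 37 C. LiveBLAzer B/G FRET substrate was loaded for 2 h at room temperature before fluorescence reading.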

[11] = molecular target: 5-hydroxytryptamine receptor 2A (Homo sapiens) (UniProt P28223); test: 5-hydroxytryptamine receptor 2A (HTR2A) small molecule antagonists, cell-based qHTS assay (AID 1963586); note: nearly all actives have a fitted effect of over 45% in size
5-hydroxytryptamine receptor 2A (Homo sapiens), sequence (P28223 whole entry, looked up): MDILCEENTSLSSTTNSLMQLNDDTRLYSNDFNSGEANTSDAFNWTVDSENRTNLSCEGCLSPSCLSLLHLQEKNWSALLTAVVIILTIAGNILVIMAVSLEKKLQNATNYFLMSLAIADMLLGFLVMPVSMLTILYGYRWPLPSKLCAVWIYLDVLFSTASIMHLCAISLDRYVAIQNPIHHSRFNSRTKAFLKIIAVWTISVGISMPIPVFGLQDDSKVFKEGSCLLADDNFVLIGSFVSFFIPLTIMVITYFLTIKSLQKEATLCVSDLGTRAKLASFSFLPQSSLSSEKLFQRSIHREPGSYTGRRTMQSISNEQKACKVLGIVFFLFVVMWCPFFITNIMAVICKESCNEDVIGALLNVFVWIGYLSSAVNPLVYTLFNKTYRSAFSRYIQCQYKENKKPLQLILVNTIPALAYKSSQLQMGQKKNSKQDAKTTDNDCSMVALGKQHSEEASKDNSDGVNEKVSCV
Outline: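 Antagonist-mode intracellular calcium assay: DOI (4 nM) added after 5 min compound pre-incubation at room temperature to dye-loaded HTR2A-CHO cells. Fluorescence followed for 3 min, sampled every second.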

[12] = molecular target: 5-hydroxytryptamine receptor 2A (Homo sapiens) (UniProt P28223); test: 5-hydroxytryptamine receptor 2A (HTR2A) small molecule agonists, cell-based qHTS assay (AID 1963587); note: nearly all actives have a fitted effect of over 30% in size
Outline: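 HTR2A-CHO cells, plated 18 h at 37 C/5% CO2, dye-loaded 1 h at 37 C; compounds in DMSO added by pin tool (agonist mode). Intracellular calcium flux read as kinetic fluorescence on FDSS over 2 min at 1 s intervals.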

[13] = molecular target: Muscarinic acetylcholine receptor M1 (Homo sapiens) (UniProt P11229); test: Cholinergic receptor muscarinic 1 (CHRM1) small molecule antagonists, cell-based qHTS assay (AID 1963588); note: nearly all actives have a fitted effect of over 40% in size
Muscarinic acetylcholine receptor M1 (Homo sapiens), sequence (P11229 whole entry, looked up): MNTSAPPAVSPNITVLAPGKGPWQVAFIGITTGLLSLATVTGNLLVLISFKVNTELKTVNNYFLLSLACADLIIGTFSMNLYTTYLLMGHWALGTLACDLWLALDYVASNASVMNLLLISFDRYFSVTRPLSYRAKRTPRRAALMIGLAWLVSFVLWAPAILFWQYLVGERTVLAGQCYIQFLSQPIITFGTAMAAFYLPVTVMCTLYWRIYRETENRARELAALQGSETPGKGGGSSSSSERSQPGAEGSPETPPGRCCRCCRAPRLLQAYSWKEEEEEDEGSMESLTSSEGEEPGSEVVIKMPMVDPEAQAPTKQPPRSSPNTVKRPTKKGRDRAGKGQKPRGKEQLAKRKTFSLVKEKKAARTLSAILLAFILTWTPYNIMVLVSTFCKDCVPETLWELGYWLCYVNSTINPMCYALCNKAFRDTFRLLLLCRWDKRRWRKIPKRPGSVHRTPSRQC
Outline: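 CHRM1-CHO calcium-flux assay, antagonist mode. Cells were seeded 18 h, dye-loaded 1 h at 37 C and given compound for 5 min at RT, then acetylcholine was added at 50nM. FDSS fluorescence was read 3 min; 15 concentrations, three runs.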

[14] = molecular target: Muscarinic acetylcholine receptor M1 (Homo sapiens) (UniProt P11229); test: Cholinergic receptor muscarinic 1 (CHRM1) small molecule agonists, cell-based qHTS assay (AID 1963589); note: nearly all actives have a fitted effect of over 35% in size
Outline: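 CHO cells stably expressing human CHRM1, seeded 18 h at 37 C/5% CO2, dye-loaded 1 h at 37 C, then given compound in agonist mode; intracellular calcium fluorescence read kinetically at 1 s intervals. Fifteen concentrations, three independent runs.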

[15] = cAMP Responsive Elements (CRE) small molecule antagonists, cell-based qHTS assay (AID 1963591; active = well fitted inhibition curve with a large enough effect in the signal ratio in the repeat runs, not every such curve was filed as active; the % refers to the signal ratio)
Outline: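 CRE-bla HEK293T cells were plated 18 h at 37 °C/5% CO2, pinned with compound in DMSO, then stimulated with NKH477 at 0.25 uM final for 3 h. LiveBLAzer B/G FRET substrate was added and plates incubated 2 h at room temperature.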

[16] = molecular target: Beta-2 adrenergic receptor (Homo sapiens) (UniProt P07550); test: Adrenergic beta2 receptor (ADRB2) small molecule antagonists, cell-based qHTS assay (AID 1963592); note: series mostly up to about 92 µM; nearly all actives have a fitted effect of over 50% in size
Beta-2 adrenergic receptor (Homo sapiens), sequence (P07550 whole entry, looked up): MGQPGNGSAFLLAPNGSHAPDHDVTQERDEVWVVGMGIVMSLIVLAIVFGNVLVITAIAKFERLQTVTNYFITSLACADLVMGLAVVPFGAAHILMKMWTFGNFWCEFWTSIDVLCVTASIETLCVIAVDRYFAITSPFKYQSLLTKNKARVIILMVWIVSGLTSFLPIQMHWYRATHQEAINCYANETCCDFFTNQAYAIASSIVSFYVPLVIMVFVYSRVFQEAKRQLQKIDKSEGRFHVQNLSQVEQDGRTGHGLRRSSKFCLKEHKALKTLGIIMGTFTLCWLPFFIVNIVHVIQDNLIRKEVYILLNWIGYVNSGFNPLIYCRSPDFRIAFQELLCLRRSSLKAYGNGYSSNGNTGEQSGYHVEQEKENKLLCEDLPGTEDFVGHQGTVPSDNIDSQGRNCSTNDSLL
Outline: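 Cells (CHO, stable ADRB2 overexpression) incubated 18-20hr at 37C; compounds added from DMSO; agonist mix (1nM isoproterenol, 100uM IBMX, 25uM Ro-20-1724) added; 0.5hr RT; d2-cAMP and anti-cAMP-cryptate added; 1hr RT; 665/615 nm read.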

[17] = molecular target: D(2) dopamine receptor (Homo sapiens) (UniProt P14416); test: Dopamine D2 receptor (DRD2) small molecule agonists, cell-based qHTS assay (AID 1963594); note: nearly all actives have a fitted effect of over 35% in size
D(2) dopamine receptor (Homo sapiens), sequence (P14416 whole entry, looked up): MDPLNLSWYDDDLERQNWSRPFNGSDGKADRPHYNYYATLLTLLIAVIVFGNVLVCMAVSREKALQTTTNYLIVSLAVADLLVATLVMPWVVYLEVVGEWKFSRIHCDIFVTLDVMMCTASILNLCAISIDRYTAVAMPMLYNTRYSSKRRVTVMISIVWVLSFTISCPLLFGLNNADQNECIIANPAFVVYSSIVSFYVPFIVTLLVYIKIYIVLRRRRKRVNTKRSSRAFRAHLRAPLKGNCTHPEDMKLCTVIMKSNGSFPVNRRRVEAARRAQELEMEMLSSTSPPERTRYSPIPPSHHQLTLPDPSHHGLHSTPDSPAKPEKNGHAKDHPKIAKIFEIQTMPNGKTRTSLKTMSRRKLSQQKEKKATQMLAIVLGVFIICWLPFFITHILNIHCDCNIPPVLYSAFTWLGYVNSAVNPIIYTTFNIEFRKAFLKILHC
Outline: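 HEK293 cells stably expressing DRD2 were cultured 24 h at 37 C, then given Ro20-1724 (0.1 mM final) and compounds for 10 min at room temperature. NKH477 (200nM) was then added for 30 min. cAMP was read by HTRF.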

[18] = molecular target: D(2) dopamine receptor (Homo sapiens) (UniProt P14416); test: Dopamine D2 receptor (DRD2) small molecule antagonists, cell-based qHTS assay (AID 1963595; active = well fitted inhibition curve with a large enough effect in the signal ratio in the repeat runs, with a control signal flat; the % refers to the signal ratio)
Outline: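 Antagonism was scored as restored cAMP in HEK293-DRD2 cells. These cells were stimulated with 200 nM NKH477 and 12 nM quinpirole for 30 min at room temperature, in the presence of 0.1 mM Ro20-1724.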

[19] = p53 small molecule agonists, cell-based qHTS assay: qHTS cell viability counter screen (AID 1963581); note: nearly all actives have a fitted effect of over 45% in size
Outline: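 p53RE-bla HCT-116 cells were exposed to compounds for 16 h at 37 C; after the beta-lactamase FRET read in the same wells, CellTiter-Glo was added and luminescence (intracellular ATP) read after 30 min at room temperature.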

[20] = cAMP Responsive Elements (CRE) small molecule agonists, cell-based qHTS assay (AID 1963590)
Outline: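 CRE-bla HEK 293T cells in DMEM with 10% dialyzed FBS, NEAA, pyruvate and 25 mM HEPES were plated 18 h at 37 C/5% CO2, then exposed to compounds in DMSO for 3 h before LiveBLAzer B/G FRET substrate addition.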
% is set by controls: 0 for no effect and ±100 for the full control effect.

CC(=O)c1ccc2ccccc2c1
inactive: Potency [1] | Potency [2] | Potency [3] | Potency [4] | Potency [5] | Potency [6] | Potency [7] | Potency [8] | Potency [9] | Potency [10] | Potency [11] | Potency [12] | Potency [13] | Potency [14] | Potency [15] | Potency [16] | Potency [17] | Potency [18]

CCCCC(CC)COP(=O)(OCC(CC)CCCC)OCC(CC)CCCC (centres undefined)
inactive: Potency [1] | Potency [2] | Potency [3] | Potency [4] | Potency [5] | Potency [6] | Potency [7] | Potency [8] | Potency [19] | Potency [10] | Potency [11] | Potency [12] | Potency [13] | Potency [14] | Potency [20] | Potency [15] | Potency [16] | Potency [17] | Potency [18]

CC(C)(C)NCCO
inactive: Potency [1] | Potency [2] | Potency [3] | Potency [4] | Potency [5] | Potency [6] | Potency [7] | Potency [8] | Potency [19] | Potency [10] | Potency [11] | Potency [12] | Potency [13] | Potency [14] | Potency [20] | Potency [15] | Potency [16] | Potency [17] | Potency [18]

C=CCCCCCCCCCCC
inactive: activity change, negative = cytotoxicity [1] -0.936% [at 8.39 µM] | activity, positive = activation [2] -0.901% [at 8.39 µM] | activity change [3] -0.462% [at 5.22 µM, stronger effect = higher value] | activation [4] 3.21% [at 6.97 µM] | activation [5] -0.84% [at 5.23 µM] | activation [6] 1.56% [at 5.99 µM] | activation [7] -3.89% [at 5.99 µM] | activity change, negative = cytotoxicity [8] 1.8% [at 5.99 µM] | activity change, negative = cytotoxicity [9] -1.27% [at 5.99 µM] | activation [10] 0.37% [at 5.99 µM] | activity, negative = inhibition [11] 4.71% [at 5.62 µM] | activation [12] 0.539% [at 7.02 µM] | activity, negative = inhibition [13] -16.9% [at 5.58 µM] | activation [14] -0.585% [at 6.97 µM] | activation [20] -0.0768% [at 8.39 µM] | activity change, negative = inhibition [15] -0.765% [at 8.39 µM] | activation [17] -0.7% [at 8.39 µM] | activity change, negative = inhibition [18] -0.184% [at 8.38 µM]

CCC(C)CO (centres undefined)
inactive: Potency [1] | Potency [2] | Potency [3] | Potency [4] | Potency [5] | Potency [6] | Potency [7] | Potency [8] | Potency [19] | Potency [10] | Potency [11] | Potency [12] | Potency [13] | Potency [14] | Potency [20] | Potency [15] | Potency [16] | Potency [17] | Potency [18]

CCCSSCCC
inactive: Potency [1] | Potency [2] | Potency [3] | Potency [4] | Potency [5] | Potency [6] | Potency [7] | Potency [8] | Potency [9] | Potency [11] | Potency [12] | Potency [13] | Potency [14] | Potency [20] | Potency [15] | Potency [16] | Potency [17]

CC(CN1c2ccccc2Sc2ccccc21)N(C)C (centres undefined)
inactive: Potency [1] | Potency [2] | Potency [3] | Potency [4] | Potency [5] | Potency [6] | Potency [7] | Potency [8] | Potency [9] | Potency [10] | Potency [20] | Potency [15] | Potency [16] | Potency [17] | Potency [18]

CC(C)CC(=O)O
inactive: Potency [1] | Potency [2] | Potency [3] | Potency [4] | Potency [5] | Potency [6] | Potency [7] | Potency [8] | Potency [9] | Potency [10] | Potency [12] | Potency [13] | Potency [14] | Potency [20] | Potency [15] | Potency [16] | Potency [17] | Potency [18]

O=S(=O)(O)c1ccc2cc(O)c(S(=O)(=O)O)cc2c1
inactive: Potency [1] | Potency [2] | Potency [3] | Potency [4] | Potency [5] | Potency [6] | Potency [7] | Potency [8] | Potency [9] | Potency [10] | Potency [11] | Potency [13] | Potency [14] | Potency [20] | Potency [15] | Potency [16] | Potency [17] | Potency [18]

CC(CO)CO
inactive: Potency [1] | Potency [2] | Potency [3] | Potency [4] | Potency [5] | Potency [6] | Potency [7] | Potency [8] | Potency [9] | Potency [10] | Potency [11] | Potency [12] | Potency [14] | Potency [20] | Potency [15] | Potency [16] | Potency [18]

CCOCOCC
inactive: Potency [1] | Potency [2] | Potency [3] | Potency [4] | Potency [5] | Potency [6] | Potency [7] | Potency [8] | Potency [9] | Potency [10] | Potency [11] | Potency [12] | Potency [13] | Potency [14] | Potency [20] | Potency [15] | Potency [16] | Potency [17] | Potency [18]

CCOC(OCC)OCC
inactive: Potency [1] | Potency [2] | Potency [3] | Potency [4] | Potency [5] | Potency [6] | Potency [7] | Potency [8] | Potency [9] | Potency [10] | Potency [11] | Potency [12] | Potency [13] | Potency [14] | Potency [20] | Potency [15] | Potency [16] | Potency [17] | Potency [18]

CSc1ccc(C(=O)c2[nH]c(=O)[nH]c2C)cc1
inactive: Potency [1] | Potency [2] | Potency [3] | Potency [4] | Potency [5] | Potency [6] | Potency [7] | Potency [8] | Potency [9] | Potency [10] | Potency [11] | Potency [12] | Potency [13] | Potency [14] | Potency [20] | Potency [15] | Potency [17] | Potency [18]

Nc1cc(S(=O)(=O)O)cc2cc(S(=O)(=O)O)cc(O)c12
inactive: Potency [1] | Potency [2] | Potency [3] | Potency [4] | Potency [5] | Potency [6] | Potency [7] | Potency [8] | Potency [9] | Potency [11] | Potency [12] | Potency [14] | Potency [20] | Potency [15] | Potency [16]
